# Screening results deposited in PubChem by Broad Institute.
# Shown are actives, neighbours in structure and some others; about 4.1% of the full set was active somewhere.
# Env fusion inh: inhibitors of HIV Env-mediated cell fusion; HeLa-JRFL Env/CEM21 cell fusion, luciferase; inhibition, % at 12.3 µM; hit rate 1.1% among 360,000; AID 651610;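 active means mean replicate inhibition score of at least 50 and every replicate individually at or above 50; inconclusive means only one of the two criteria met; inactive means mean below 50 and not all replicates reaching 50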;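 further: 0% = plate neutral controls and 100% = maraviroc near 300 nM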
# PglD inh: inhibitors of Campylobacter jejuni PglD acetyltransferase | purified PglD enzyme, DTNB colorimetric CoA detection | inhibition, % at 12.5 µM | hit rate 0.098% among 360,000 | AID 602405; in the data active means inhibition above about 16%, passing the limit was not always enough; inconclusive means no clear call, values can overlap the other calls
# ALR H2O2 inh: human ALR oxidase inhibition via reduced H2O2 | hit rate 3.8% among 290,000 | P55789 | inhibition, % (concentration not given with the values) | AID 485317 | purified ALR, DTT oxidation, H2O2 HRP-luminol luminescence;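 active means mean replicate inhibition above about 79%, with every replicate also reaching it, limit read from the data; inconclusive means only one of the two criteria met; inactive means mean below limit and not every replicate reaching it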
# Target sequence (P55789 whole entry, looked up): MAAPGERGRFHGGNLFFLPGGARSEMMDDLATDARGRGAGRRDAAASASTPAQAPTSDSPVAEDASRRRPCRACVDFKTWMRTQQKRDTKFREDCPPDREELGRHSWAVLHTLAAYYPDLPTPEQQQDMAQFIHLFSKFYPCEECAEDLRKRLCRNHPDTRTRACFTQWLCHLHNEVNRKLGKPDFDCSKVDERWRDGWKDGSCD
# Casp6 inh: caspase-6 (human) enzyme inhibition; inhibition, % at 12.5 µM; AID 686996; purified caspase-6, Z-VEID-R110 cleavage fluorescence; hit rate 0.53% among 350,000; P55212;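 active means mean inhibition across replicates at least about 35%, with every replicate also reaching that limit, limit read from the data; inconclusive means only one of the two criteria met; inactive means neither criterion met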;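 further: 0% = median of neutral control wells and 100% = no fluorescence left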
# Target sequence (P55212 24-179 limits assumed): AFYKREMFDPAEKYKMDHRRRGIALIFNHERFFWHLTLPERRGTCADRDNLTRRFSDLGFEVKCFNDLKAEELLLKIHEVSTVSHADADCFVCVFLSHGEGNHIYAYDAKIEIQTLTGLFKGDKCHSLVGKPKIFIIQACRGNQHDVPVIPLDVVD
# Target sequence (P55212 194-293 limits assumed): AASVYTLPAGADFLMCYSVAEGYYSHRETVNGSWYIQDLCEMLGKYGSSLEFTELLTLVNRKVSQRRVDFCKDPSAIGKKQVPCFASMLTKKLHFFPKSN
# NSD2 HMT inh: blocks human histone methyltransferase NSD2; O96028; NSD2 peptide methylation, AlphaScreen, 120 min; inhibition, % at 12.5 µM; hit rate 0.54% among 310,000; AID 743445; in the data active means inhibition above about 50%
# CFTR F508del cor: correctors of CFTR F508del function in bronchial epithelial cells; hit rate 0.36% among 350,000; activity (quench increase), % at 7.58 µM; CFBE cells, YFP halide quenching; stimulated with forskolin plus potentiator P3; % fluorescence drop versus neutral controls; AID 720511;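 active means mean added fluorescence quench of at least 8% versus neutral control, with both replicates also reaching 8%; inconclusive means only one of the mean or replicate conditions met; inactive means mean below 8% and not both replicates reaching 8%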;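 further: cells transiently co-express mutant CFTR-F508del with the halide-sensitive YFP; corrector assay measuring rescue of mutant channel to the surface after 24 h compound exposure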
# The depositor's hits bear a star; ? = inconclusive; / = no result shown; [ ] = another dose, or the depositor's remark.
SMILES,Env fusion inh,PglD inh,ALR H2O2 inh,Casp6 inh,NSD2 HMT inh,CFTR F508del cor
Cn1c(SCC(=O)c2ccc(O)c(O)c2)nnc1-c1ccccc1,1,6,93*,13,3,-1
C[C@@H]1CN([C@H](C)CO)C(=O)c2cccc(NS(=O)(=O)c3cccs3)c2O[C@H]1CN(C)Cc1ccc(C(F)(F)F)cc1,28[16.7 µM],3,/,1,/,1
COc1cc(-c2nc(=S)[nH][nH]2)cc(OC)c1OC,-115,/,99*,0,/,-3
Cc1cc(C(=O)N/N=C/c2ccc([N+](=O)[O-])cc2)c2ccccc2n1,18,5,-7,-5,-5,14*
C[C@@H]1CN([C@H](C)CO)C(=O)c2cccc(NC(=O)Nc3ccc(F)cc3)c2O[C@@H]1CN(C)Cc1ccc(Oc2ccccc2)cc1,/,13,/,2,/,-1
O=C(Cc1ccccc1)N1CCN=C1SCc1ccc([N+](=O)[O-])cc1,12,-1,/,-1,1,/
C=CCn1c(SCC(=O)Nc2ccccc2OC)nc2c([nH]c3ccccc32)c1=O,63*,-5,-3,-2,-1,2
N/C(=N\OC(=O)c1ccc2c(c1)OCO2)c1cccc([N+](=O)[O-])c1,-56,/,64,-1,4,2
NC(Cc1ccc(Cl)cc1)c1csc(NC(=O)Nc2ccccc2)n1 (configuration not stated),61*,-1,/,3,11,3
Cc1noc(C)c1NC(=O)Nc1ccc2c(c1)C(=O)N([C@H](C)CO)C[C@@H](C)[C@H](CN(C)C(=O)Nc1ccccc1)O2,16[16.7 µM],/,/,/,/,0
COc1ccc(-c2ccc(NS(=O)(=O)c3cc([N+](=O)[O-])ccc3C)cc2)nn1,-4,-2,-5,2,3,2
CC12CCC(=O)N1C(C(=O)NNC(=O)COc1ccc(Br)cc1)CS2 (configuration not stated),1,-2,6,-3,-1,-4
CCC(=O)Nc1ccc2c(c1)C(=O)N(C)C[C@@H](OC)[C@H](C)CN(Cc1ccncc1)[C@@H](C)CO2,10[16.7 µM],0,/,/,/,-1
O=C1NCCc2c1[nH]c1ccc([N+](=O)[O-])cc21,67*,/,-2,1,-1,11*
CCOc1cc(/C=C2\SC(=S)N(C(C(=O)O)c3ccccc3)C2=O)ccc1O (configuration not stated),6,-14,100*,14,/,14*
CCn1c(CN2CCCCCC2=O)nnc1SCc1cnc(-c2ccccc2)s1,?,6,99*,/,/,/
Cc1ccc(S(=O)(=O)Nc2ccc3c(c2)C(=O)N([C@H](C)CO)C[C@H](C)[C@H](CN(C)C(=O)Nc2c(C)noc2C)O3)cc1,-5[16.7 µM],0,/,/,/,-3
N=C1/C(=C/c2ccc(OC(=O)c3ccco3)cc2)C(=O)N=C2SC=CN12,-18,/,98*,1,1,-1
CCOC(=O)N1CCC(N2Cc3cccc(C(=O)Nc4ccc(N(CC)CC)cc4C)c3C2=O)CC1,18,4,50,2,22,0
CCN(CC)c1ccc(/C=N/NC(=O)CC(C)C)cc1,8,13,99*,-3,7,-2
CC(C)CC(=O)Nc1ccc(Nc2ccccc2)cc1,17,2,99*,/,2,/
C[C@H]1CN([C@@H](C)CO)C(=O)c2cccc(NS(=O)(=O)c3cn(C)cn3)c2O[C@@H]1CN(C)Cc1ccc(C(=O)Nc2ccccc2N)cc1,/,/,/,-5,/,-3
O=C(O)CCC(=O)c1ccc2ccc3cccc4ccc1c2c34,-40,/,87*,11,3,2
O=C(COc1nncc2ccccc12)NCCC1=CCCCC1,5,-5,/,/,4,/
O=C(O)c1cccc(NC(=O)c2cccc(S(=O)(=O)N3CCc4ccccc43)c2)c1,40,-1,/,2,20,0
SMILES,Env fusion inh,PglD inh,ALR H2O2 inh,Casp6 inh,NSD2 HMT inh,CFTR F508del cor
COc1ccc(NC(=O)N[C@@H]2CC[C@@H](CCNC(=O)c3cc(Cl)cc(Cl)c3)O[C@@H]2CO)cc1,-3[16.7 µM],2,/,-1,/,-3
CC(C)(C)S(=O)N1Cc2cc(C(=O)O)nc(-c3cccc(-c4cc5ccccc5o4)c3)c2[C@H]1CCO (some centres not stated),10,3,/,36*,/,-6
COc1ccc(C)cc1Nc1c2c(nc3ccccc13)CCC2,-125,/,?,-3,4,13*
C=CC[C@H](CC(=O)N(CCO)Cc1ccccc1)C(=O)N[C@H](COC(=O)[C@@H](CC=C)CC(=O)OC(C)(C)C)Cc1c[nH]c2ccccc12,64*,2,5,0,/,1
O=C1C2C3CCC(C3)C2C(=O)N1CNc1ccccc1 (configuration not stated),-7,/,39,/,-1,/
C[C@H]1CN([C@@H](C)CO)C(=O)Cc2cc(NC(=O)Nc3ccc(C(F)(F)F)cc3)ccc2O[C@H]1CN(C)S(=O)(=O)c1ccccc1,-20[16.7 µM],1,/,-1,/,11*
Cc1ccc2nc(C)c(C)nc2c1N,/,5,2,/,0,/
CCCCCCCCC(=O)c1c(OC)oc(C=O)cc1=O,-12,2,/,72*,6,-1
N#CCC(=O)Nc1ccc(C(=O)OCC(=O)N2CCN(C(=O)c3ccco3)CC2)cc1,-2,2,100*,0,0,-5
O=C(CSc1nccn1Cc1ccccc1)Nc1ccccc1,-47,10,100*,-3,11,3
COc1ccc(S(=O)(=O)N(C)C[C@H]2Oc3cc(C4=CCCC4)ccc3S(=O)(=O)N([C@@H](C)CO)C[C@H]2C)cc1,69*[16.7 µM],-1,/,2,/,1
CNC[C@@H]1Oc2ccc(NS(=O)(=O)c3c(C)noc3C)cc2C(=O)N([C@@H](C)CO)C[C@H]1C,-10[16.7 µM],3,/,-2,/,0
CC(C)NC(=O)Nc1cccc2c1O[C@@H](CN(C)Cc1ccc(C(F)(F)F)cc1)[C@H](C)CN([C@@H](C)CO)C2=O,/,/,/,-1,/,0
Cn1nccc1C(=O)Oc1ccc(/C=N/NC(=O)c2ccccc2O)cc1,9,/,93*,-2,0,-1
Cc1ccc(-n2nnnc2-c2cnn(-c3ccc(F)cc3)c2C(F)(F)F)cc1,96*,3,-2,/,-2,/
COc1ccccc1NC(=O)N1CC(=O)N2[C@H](CO)[C@@H](c3ccc(-c4cccc(C)c4)cc3)[C@@H]2C1,/,/,/,3,/,5
CO[C@@H]1CN(C)C(=O)c2ccc(NC(=O)CN(C)C)cc2OC[C@@H](C)N(C(=O)C2CCOCC2)C[C@H]1C,2[16.7 µM],-2,/,0,/,-4
O=C(CCS(=O)(=O)c1ccc(F)cc1)Nc1ccc(N2CCN(Cc3ccccc3)CC2)cc1,-7,3,-5,1,1,3
CCC(=O)N[C@@H]1CC[C@@H](CC(=O)NCc2cc(F)cc(F)c2)O[C@@H]1CO,0[16.7 µM],1,/,0,/,-3
CC(C)c1ccc(NC(=O)CSc2nc(=O)n(CCN3CCOCC3)c3c2CCC3)cc1,-7,/,99*,2,0,-1
O=C(CCCCCCCC(=O)c1ccccc1)c1ccccc1,7,-1,-18,3,-5,-3
